Screening results as filed in PubChem BioAssay.
ALOX12 inhib: 12-hLO (ALOX12) enzyme inhibition; P18054; 150,000 tested, 0.12% active; Potency, µM (titrated, usually from 57.1 µM), inactives show top-dose activity change, negative = inhibition, most hits filed as inhibitors; purified 12-hLO, xylenol orange hydroperoxide absorbance; active = well fitted inhibition curve with a large enough effect; inconclusive = small, poorly fitted or top-dose-only effect; also: potency is read from the fitted curve at half-maximal effect; nearly all actives have a fitted effect of over 55% in size
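Hydroperoxide formation by human 12-lipoxygenase from 40 uM arachidonic acid was followed colorimetrically via ferric-xylenol orange complex, using the 573/405 nm absorbance ratio. Enzyme concentration was 150 nM, with 30 min reaction at room temperature.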
ALDH1A1 inh: blocks purified human ALDH1A1 activity; P00352; Purified ALDH1A1, NADH fluorescence, propionaldehyde substrate; Potency, µM (top dose mostly 75.3 µM), without a hit: at the highest dose activity, negative = inhibition, usual class: inhibitors; 220,000 tested, 7.3% active; AID 1030;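 also: potency is read from the fitted curve at half-maximal effect; plate controls were no enzyme wells and a reference inhibitor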
LMNA splice mod: LMNA splicing modulation | 200,000 tested, 0.01% active | AID 1487 | HeLa LMNA splicing GFP/RFP minigene ratio, 48 h | Potency, µM (highest dose often 46.1 µM), without a hit: at the highest dose ratio change, negative = inhibition, most hits filed as inhibitors; active = well fitted inhibition curve with a large enough effect in the signal ratio, with a control signal flat, not every such curve was filed as active; inconclusive = small, poorly fitted or top-dose-only effect, or effect the other way, or a change in a side signal; the % refers to the signal ratio; also: potency is read from the fitted curve at half-maximal effect
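S3 HeLa stable clones carrying a lamin A-EGFP splicing minigene plus DsRed2 were seeded at 600 cells/well in Opti-MEM with 2% FBS, pin-dosed and incubated 48 h at 37°C. Acumen cytometry (488 nm) gave the GFP/RFP total-intensity ratio.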
HPGD block: blocks human HPGD enzyme activity | P15428 | purified HPGD, NADH fluorescence kinetic, PGE2 substrate | Potency, µM, for the others: at the highest dose activity change, negative = inhibition, actives largely listed as inhibitors | 150,000 tested, 4.3% active; also: potency is read from the fitted curve at half-maximal effect
Target sequence (P15428 whole entry, looked up): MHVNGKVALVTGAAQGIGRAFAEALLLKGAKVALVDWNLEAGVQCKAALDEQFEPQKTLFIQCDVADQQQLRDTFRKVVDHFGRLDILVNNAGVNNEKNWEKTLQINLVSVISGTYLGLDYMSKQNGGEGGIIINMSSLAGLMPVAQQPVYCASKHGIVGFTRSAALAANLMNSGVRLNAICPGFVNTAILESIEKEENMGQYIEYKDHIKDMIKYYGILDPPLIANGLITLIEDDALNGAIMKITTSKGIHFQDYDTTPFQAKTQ
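NADH formation kinetics: reaction with 30 uM PGE2 and 1 mM NAD+ (final), 20 nM enzyme, Tris-HCl pH 8 with Tween 20, after 15 min compound preincubation at room temperature. Fluorescence change, last versus first of five reads.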
PNC inhibitor: blocks assembly of the perinucleolar compartment; 140,000 tested, 3.1% active; activity change (PNC), negative = inhibition, % at 10 µM; PC3M PTB-GFP, PNC prevalence imaging, 16 h; stronger effect = lower value; AID 2417;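 active = readout at or below -70, meaning at least 70% loss of cells showing the perinucleolar compartment, a nuclear body marking cancer cells; inconclusive = readout between -30 and a set limit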;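 also: plate controls were DMSO wells for no effect and camptothecin positive control wells for full effect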
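PC3M cells stably expressing PTB-GFP, 750–1000 cells/well, treated 16 h at 37 °C with compound (23 nl of library stock), in duplicate. After paraformaldehyde fixation and Hoechst stain, imaged at 20x; PNC prevalence scored by image analysis.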
The depositor's hits bear a star; [ ] = another dose, or the depositor's remark. Shown are actives, neighbours in structure and some others; about 10% of the full set was active somewhere. Unless noted, calls follow the shape of the dose curve; as a rule, active = well fitted inhibition curve with a large enough effect (not every such curve was filed as active); inconclusive = small, poorly fitted or top-dose-only effect, or another doubt; inactive = no such curve, though single readings can be large or run the other way. Unless noted, % is scaled to controls: 0 for no effect and ±100 for the full control effect.

Screening COc1ccc(OCC2Cc3c(-c4ccccc4)nc4c(c3CO2)CN(CCOc2ccccc2)CC4)cc1 (stereo unspecified) returned ALDH1A1 inh -8%[13.5 µM].
CCCc1cc(NC(=O)CCl)n(-c2ccccc2)n1 was read as ALDH1A1 inh 0.89µM* and LMNA splice mod inconclusive.
Screening CCc1ccc2c(c1)C(NC(C)=O)C(=O)N2CC (stereo unspecified) returned ALOX12 inhib 13%, ALDH1A1 inh 22µM*, LMNA splice mod -6%, HPGD block -12% and PNC inhibitor 43.
Screening O=[N+]([O-])c1ccc(/C([O-])=C(/C(=S)Nc2ccccc2F)[n+]2ccccc2)cc1 returned ALDH1A1 inh inconclusive and LMNA splice mod -6%[46 µM].
`Nc1cccc2cc(S(=O)(=O)Nc3ccc(C(=O)O)cc3)ccc12` gave ALOX12 inhib -8%[11.4 µM], ALDH1A1 inh -4%[13.5 µM] and HPGD block -20%.
Screening COC(=O)CN1C(=O)C(C)(C)c2cc(S(=O)(=O)NCc3ccc(Cl)cc3)ccc21 returned LMNA splice mod -1%[46 µM].
`Cc1nn2c(=O)cc(COC(=O)c3ccc(NC(=O)c4cccs4)cc3)nc2s1` gave LMNA splice mod -6%[46 µM].
For O=S(=O)(Nc1cccc(S(=O)(=O)N2CCOCC2)c1)c1ccc2c(c1)OCCO2 the results were ALDH1A1 inh 25µM* and LMNA splice mod -19%[46 µM].
For Clc1ccc(Cc2nnc(-c3ccccc3Br)o2)cc1 the results were ALOX12 inhib -4%, ALDH1A1 inh 10%, LMNA splice mod 2%, HPGD block 20µM* and PNC inhibitor 52.
For Cc1cnc(NC(=O)c2ccc3c(c2)C(=O)N(Cc2ccco2)C3=O)s1 the results were ALOX12 inhib -10%, ALDH1A1 inh inconclusive, LMNA splice mod 8%, HPGD block -8% and PNC inhibitor -16.
`O=S(=O)(c1ccc(Cl)cc1)n1ccc2cccnc21` gave ALOX12 inhib -3%, ALDH1A1 inh 3%, LMNA splice mod 2%, HPGD block -11% and PNC inhibitor -100*.
Cc1ccc(S(=O)(=O)Cc2ccc(C(=O)N3CCCCCC3)o2)cc1 was read as ALOX12 inhib -4%, ALDH1A1 inh inconclusive, LMNA splice mod -1%, HPGD block -6% and PNC inhibitor -8.
For O=C(Nc1nc(=S)ss1)c1ccc(Cl)cc1Cl the results were ALOX12 inhib -1%, ALDH1A1 inh 6.3µM*, LMNA splice mod -1%, HPGD block 22µM* and PNC inhibitor 21.
For CCC(=O)OCc1cnc(C)c2oc(=O)c(C(=O)Nc3ccccc3C(F)(F)F)cc12 the results were LMNA splice mod -8%[46 µM].
`C=C1CCC(C2CC(=O)OC2=O)C(=O)CCC2C1CC2(C)C` (stereo unspecified) gave ALOX12 inhib 1%, ALDH1A1 inh 1%, LMNA splice mod -11% and HPGD block -13%.
Cc1ncc2c(c1O)COP(=O)(O)OC2 was read as ALOX12 inhib -2%, ALDH1A1 inh 5% and HPGD block -1%.
NCCn1c(=O)c(CCc2ccccc2)nc2cncnc21 was read as ALDH1A1 inh -3% and LMNA splice mod -7%.
`Cc1[nH]c(=O)[nH]c(=O)c1/C=N/NC(=O)[C@H](C)NC(=O)OC(C)(C)C` gave ALOX12 inhib 3%, ALDH1A1 inh 0%, LMNA splice mod -5%, HPGD block -12% and PNC inhibitor -106*.
`COc1ccc2c(c1)C(=O)N(c1ccccc1OC)C(=O)C2` gave ALOX12 inhib 0%, ALDH1A1 inh 18µM*, LMNA splice mod 7%, HPGD block 8.9µM* and PNC inhibitor 14.
C/C(=N\NC(=O)c1ccn(C)n1)c1ccc(NC(=O)C2CCCC2)cc1 was read as ALOX12 inhib 0%, ALDH1A1 inh 3%, LMNA splice mod 7%, HPGD block 14µM* and PNC inhibitor inconclusive.
`O=C1c2cccc3cccc(c23)C(=O)N1Nc1ccccc1` gave ALDH1A1 inh 25µM*.
O=C(COc1ccccc1F)N1CCc2ccccc2C1 was read as ALDH1A1 inh -1%.
`O=C(c1ccco1)N1CCN(C(c2ccccc2Cl)c2nnnn2Cc2cccs2)CC1` (stereo unspecified) gave ALOX12 inhib -10%, ALDH1A1 inh 13µM*, LMNA splice mod inconclusive, HPGD block -10% and PNC inhibitor -27.
O=C(NNC(=S)Nc1ccc(Cl)cc1Cl)c1ccc(N2CCOCC2)c([N+](=O)[O-])c1 was read as ALOX12 inhib -14%, ALDH1A1 inh 0.45µM*, LMNA splice mod inconclusive, HPGD block inconclusive and PNC inhibitor 29.
`CC(C(=O)NC1C(=O)N2C(C(=O)O)=C(CSc3nnnn3C)CSC12)n1cc(Br)cn1` (stereo unspecified) gave ALDH1A1 inh 15µM*.
For COc1ccc(-c2nc3cnc(Nc4ccccc4)nc3n(CCC#N)c2=O)cc1 the results were ALOX12 inhib 0%, ALDH1A1 inh 0% and HPGD block -3%.
N#CCCn1c(=O)cnc2cnc(Oc3ccccc3)nc21 was read as ALDH1A1 inh -2% and LMNA splice mod -5%.
C=CCn1c2ccccc2c2nnc(SCC(=O)NC(C(=O)OC)C(C)C)nc21 (stereo unspecified) was read as ALOX12 inhib -2%, ALDH1A1 inh 20µM*, LMNA splice mod 12%, HPGD block 20µM* and PNC inhibitor -9.
`Cc1ccccc1C(=O)Nc1ccc2c(c1)OCO2` gave ALOX12 inhib -10%, ALDH1A1 inh -5%, LMNA splice mod 1%, HPGD block 18µM* and PNC inhibitor inconclusive.
For CC[C@H](CO)NCCN[C@H](CC)CO the results were ALOX12 inhib -1%, ALDH1A1 inh -2%, LMNA splice mod -7%, HPGD block -6% and PNC inhibitor -115*.
O=C(c1ccco1)N1CCN(S(=O)(=O)Cc2ccccc2Cl)CC1 was read as ALDH1A1 inh 10µM*.
`Cc1cc(C)cc(-n2ccn(CC(=O)c3ccc(F)cc3)c(=O)c2=O)c1` gave LMNA splice mod 4%[46 µM].
Cc1ccc2occ(/C=N/NC(N)=S)c(=O)c2c1 was read as ALOX12 inhib -3%, ALDH1A1 inh inconclusive, LMNA splice mod -12%, HPGD block -21% and PNC inhibitor -11.
COc1ccc(N=C2C(=O)Nc3ccccc32)cc1 was read as ALOX12 inhib -1%, ALDH1A1 inh inconclusive, LMNA splice mod 3%, HPGD block -13% and PNC inhibitor 21.
